This note sets out measurements from PMC8384837, “Expanding the binding specificity for RNA recognition by a PUF domain”.

Assay in all cases: yeast three-hybrid, YBZ-1, SC-Leu-His + 0.5 mM 3-AT, 4 days
What all share (details): tags: N-Gal4 AD-HA kept; label: inside an RPR1-promoter hybrid RNA with tandem MS2 sites; ssRNA

One test has as its target PUM1 PUF domain R7-KFY (Homo sapiens, UniProt Q14671 828-1176, S1079K;N1080F;E1083Y). The method in brief:
(§1)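 Sequencing with Illumina followed PCR amplification of the repeat regions from transformants grown four days on SC-Leu (input) or SC-Leu-His + 0.5 mM 3-AT (selection). The transformants were strain YBZ-1 with a LexA–MS2 coat fusion and a HIS3 reporter, carrying Pumilio-1 PUF domain libraries and matching RNA elements. The interaction score is the log change in variant frequency from input to selection, computed in log2 with a pseudocount of 1 for absent variants.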

The next test addresses PUM1 PUF domain R3-EYS (Homo sapiens, UniProt Q14671 828-1176, C935E;R936Y;Q939S). The essentials:
as §1

A further test concerns the target PUM1 PUF domain R8-VYF (Homo sapiens, UniProt Q14671 828-1176, N1122V;Q1126F). The essentials:
as §1

The next test has as its target PUM1 PUF domain R4-SRE (Homo sapiens, UniProt Q14671 828-1176, N971S;H972R;Q975E). The essentials:
as §1

A further test concerns the target PUM1 PUF domain R4-ARG (Homo sapiens, UniProt Q14671 828-1176, N971A;H972R;Q975G). The essentials:
as §1

The target in another test is T1, PUM1 PUF domain R6-NFT (Homo sapiens, UniProt Q14671 828-1176, Y1044F;Q1047T).
T1 sequence: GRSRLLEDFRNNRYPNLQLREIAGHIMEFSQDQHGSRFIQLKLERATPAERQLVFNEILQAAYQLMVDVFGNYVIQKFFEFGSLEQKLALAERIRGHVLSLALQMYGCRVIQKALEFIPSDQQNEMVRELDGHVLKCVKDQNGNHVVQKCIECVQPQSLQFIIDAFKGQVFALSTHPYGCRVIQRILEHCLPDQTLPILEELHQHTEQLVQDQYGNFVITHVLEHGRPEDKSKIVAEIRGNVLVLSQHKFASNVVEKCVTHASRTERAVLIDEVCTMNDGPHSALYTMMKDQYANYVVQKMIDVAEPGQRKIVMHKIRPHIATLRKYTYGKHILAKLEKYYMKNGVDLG
The method in brief: as §1

In a further test the target is PUM1 PUF domain R3-ESL (Homo sapiens, UniProt Q14671 828-1176, C935E;R936S;Q939L). The essentials:
as §1

Another test concerns the target PUM1 PUF domain R4-NPG (Homo sapiens, UniProt Q14671 828-1176, H972P;Q975G). The essentials: as §1
The target in the next test is PUM1 PUF domain R4-RMR (Homo sapiens, UniProt Q14671 828-1176, N971R;H972M;Q975R). The essentials:
as §1

A further test deals with PUM1 PUF domain R7-EPW (Homo sapiens, UniProt Q14671 828-1176, S1079E;N1080P;E1083W). The essentials:
as §1

PUM1 PUF domain R4-NPG, sequence (Q14671 828-1176 H972P/Q975G): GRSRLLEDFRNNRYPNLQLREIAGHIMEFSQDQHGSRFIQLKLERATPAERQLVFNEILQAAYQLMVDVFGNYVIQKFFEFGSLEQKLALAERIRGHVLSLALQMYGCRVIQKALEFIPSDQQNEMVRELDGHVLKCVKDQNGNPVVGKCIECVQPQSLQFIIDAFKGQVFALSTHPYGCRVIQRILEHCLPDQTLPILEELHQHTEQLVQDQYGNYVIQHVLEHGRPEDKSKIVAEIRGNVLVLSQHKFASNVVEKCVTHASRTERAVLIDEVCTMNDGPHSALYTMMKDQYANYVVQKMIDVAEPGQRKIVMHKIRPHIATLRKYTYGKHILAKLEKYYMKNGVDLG
PUM1 PUF domain R4-ARG, sequence (Q14671 828-1176 N971A/H972R/Q975G): as the sequence (Q14671 828-1176 H972P/Q975G) above, with N144A, P145R counted along it

For the sequence “GGCUAGAACUAGUGGAUCCCCCGGCGCCCGGCGGCUCGAGCCCGGGUAAGUAUAAAUAGUCUGCAUGCCGCCGGGCGCCAUGCCUGCAGGUCGACUCUAGAAAACAUG”, in the test with PUM1 PUF domain R7-KFY, the binding signal is 2.56 log2 enrichment (interaction score).
Take “GGCUAGAACUAGUGGAUCCCCCGGCGCCCGGCGGCUCGAGCCCGGGUAAGUGUAAGUAGUCUGCAUGCCGCCGGGCGCCAUGCCUGCAGGUCGACUCUAGAAAACAUG”: in the test with PUM1 PUF domain R3-EYS, the binding signal was 4.44 log2 enrichment (interaction score).
With “GGCUAGAACUAGUGGAUCCCCCGGCGCCCGGCGGCUCGAGCCCGGGUAAGUCUAAAUAGUCUGCAUGCCGCCGGGCGCCAUGCCUGCAGGUCGACUCUAGAAAACAUG”, in the test with PUM1 PUF domain R7-KFY, the binding signal is 3.1 log2 enrichment (interaction score).
“GGCUAGAACUAGUGGAUCCCCCGGCGCCCGGCGGCUCGAGCCCGGGUAAGCGUAAAUAGUCUGCAUGCCGCCGGGCGCCAUGCCUGCAGGUCGACUCUAGAAAACAUG”: the binding signal with PUM1 PUF domain R8-VYF was 2.73 log2 enrichment (interaction score).
Turning to “GGCUAGAACUAGUGGAUCCCCCGGCGCCCGGCGGCUCGAGCCCGGGUAAGUGUAAAUAGUCUGCAUGCCGCCGGGCGCCAUGCCUGCAGGUCGACUCUAGAAAACAUG”, the binding signal was 3.49 log2 enrichment (interaction score) with PUM1 PUF domain R4-SRE; 4.57 log2 enrichment (interaction score) with PUM1 PUF domain R4-ARG; 4.45 log2 enrichment (interaction score) with PUM1 PUF domain R6-NFT; 2.59 log2 enrichment (interaction score) with PUM1 PUF domain R3-ESL; 2.23 log2 enrichment (interaction score) with PUM1 PUF domain R8-VYF; 2.63 log2 enrichment (interaction score) with PUM1 PUF domain R4-NPG.
Take “GGCUAGAACUAGUGGAUCCCCCGGCGCCCGGCGGCUCGAGCCCGGGUAAGUGUACAUAGUCUGCAUGCCGCCGGGCGCCAUGCCUGCAGGUCGACUCUAGAAAACAUG”: the results for the binding signal in the test with PUM1 PUF domain R4-RMR, in the test with PUM1 PUF domain R4-ARG and in the test with PUM1 PUF domain R4-NPG were 2.94 log2 enrichment (interaction score), 1.86 log2 enrichment (interaction score) and 1.42 log2 enrichment (interaction score), respectively.
As to “GGCUAGAACUAGUGGAUCCCCCGGCGCCCGGCGGCUCGAGCCCGGGUAAGUGUAUAUAGUCUGCAUGCCGCCGGGCGCCAUGCCUGCAGGUCGACUCUAGAAAACAUG”, the binding signal with PUM1 PUF domain R4-ARG was 1.79 log2 enrichment (interaction score); in the test with PUM1 PUF domain R4-NPG, 3.81 log2 enrichment (interaction score).
On to “GGCUAGAACUAGUGGAUCCCCCGGCGCCCGGCGGCUCGAGCCCGGGUAAGUUUAAAUAGUCUGCAUGCCGCCGGGCGCCAUGCCUGCAGGUCGACUCUAGAAAACAUG”, for which the binding signal with PUM1 PUF domain R7-EPW is 2.81 log2 enrichment (interaction score).
